Laboratory results published in PubChem BioAssay (Tox21).
Records with an inconclusive call do not appear. Activity calls are given as the source filed them. The call rests on the fitted dose curve.

Key:
[1] = biological target: Acetylcholinesterase (Homo sapiens) (UniProt P22303); test: Acetylcholinesterase (AChE) small molecule antagonists: colormetric cell-based qHTS assay (AID 1347395); further: nearly all actives have a fitted effect of over 30% in size
Procedure, shortened: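 After overnight attachment at 37 C, SH-SY5Y cells get 30 min compound exposure; detection cocktail (acetylthiocholine, DTNB) then incubates 90 min at 37 C, and absorbance reflects AChE-generated thiocholine.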

[2] = biological target: Acetylcholinesterase (Homo sapiens) (UniProt P22303); test: Acetylcholinesterase (AChE) small molecule antagonists: enzyme-based qHTS assay (AID 1347397); conditions: Potency: AChE enzyme activity inhibition; outcome: AChE enzyme activity inhibition; further: nearly all actives have a fitted effect of over 55% in size
Procedure, shortened: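 Colorimetric DTNB readout of acetylthiocholine hydrolysis, 10 min at room temperature, after 30 min room-temperature exposure of 50 mU/mL recombinant human enzyme to compound; DMSO vehicle control.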

[3] = biological target: Acetylcholinesterase (Homo sapiens) (UniProt P22303); test: Acetylcholinesterase (AChE) small molecule antagonists: fluorescence cell-based qHTS assay (AID 1347398); conditions: Potency: AChE activity; outcome: AChE activity; further: nearly all actives have a fitted effect of over 50% in size
Procedure, shortened: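 Cellular AChE activity read as thiocholine from acetylthiocholine hydrolysis, detected by Thiolite Green fluorescence at 490/520 nm after 40 min at room temperature. Compounds were pre-incubated 30 min at 37 C on adherent SH-SY5Y cells.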

[4] = biological target: Acetylcholinesterase (Homo sapiens) (UniProt P22303); test: Acetylcholinesterase (AChE) small molecule antagonists: enzyme-based qHTS assay with human liver microsomes (AID 1347399); conditions: Potency: qHTS inhibition; outcome: qHTS inhibition; further: nearly all actives have a fitted effect of over 60% in size
Procedure, shortened: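 Recombinant human AChE (50 mU/mL in the enzyme mix) and human liver microsomes (0.25 mg/mL final) were preincubated with compound and NADPH (0.25 mg/mL final) for 30 min at 37 C. Acetylthiocholine/DTNB was then added; thiocholine was read colorimetrically after 10 min at room temperature.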
On the % scale 0 is the no-effect control and ±100 the full control effect.

Sequence of Acetylcholinesterase (Homo sapiens) (P22303 whole entry, looked up): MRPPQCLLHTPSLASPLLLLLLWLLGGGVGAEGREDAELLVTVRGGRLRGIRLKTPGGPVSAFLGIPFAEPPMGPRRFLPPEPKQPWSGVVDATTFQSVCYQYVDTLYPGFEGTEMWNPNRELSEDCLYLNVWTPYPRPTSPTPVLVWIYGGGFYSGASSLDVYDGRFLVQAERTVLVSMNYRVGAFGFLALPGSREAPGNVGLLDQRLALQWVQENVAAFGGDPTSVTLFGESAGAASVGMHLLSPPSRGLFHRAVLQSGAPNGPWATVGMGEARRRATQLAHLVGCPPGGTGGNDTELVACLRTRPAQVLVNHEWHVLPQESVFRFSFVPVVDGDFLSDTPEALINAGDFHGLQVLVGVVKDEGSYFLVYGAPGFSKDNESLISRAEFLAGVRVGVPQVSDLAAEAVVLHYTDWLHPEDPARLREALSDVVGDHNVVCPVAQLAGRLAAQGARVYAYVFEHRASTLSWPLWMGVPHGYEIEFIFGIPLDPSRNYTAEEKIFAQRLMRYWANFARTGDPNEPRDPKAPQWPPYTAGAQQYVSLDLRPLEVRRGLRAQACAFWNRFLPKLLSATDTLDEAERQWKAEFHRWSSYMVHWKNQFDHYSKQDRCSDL

Cc1ncc(CO)c(C=O)c1O
inactive: Potency [1] | Potency [2] | Potency [3] | Potency [4]

CC=C(Cl)Cl
inactive: Potency [1] | Potency [2] | Potency [3] | Potency [4]

COC(=O)CC(=O)C(C)(C)C
inactive: Potency [1] | Potency [2] | Potency [3] | Potency [4]

CC(C)OB(OC(C)C)OC(C)C
inactive: Potency [1] | Potency [2] | Potency [3] | Potency [4]

O=C1c2ccccc2C(=O)N1CO
inactive: Potency [1] | Potency [2] | Potency [3] | Potency [4]

O=C(OCc1ccccc1)c1ccccc1
inactive: Potency [1] | Potency [2] | Potency [3] | Potency [4]

N[C@@H](Cc1c[nH]c2ccccc12)C(=O)O
inactive: Potency [1] | Potency [2] | Potency [3] | Potency [4]

CC1COc2ccccc2N1C(=O)C(Cl)Cl (stereo not given)
inactive: Potency [1] | Potency [2] | Potency [3] | Potency [4]

CCCCCCCCC(CCCCCC)C(=O)O (stereo not given)
inactive: Potency [1] | Potency [2] | Potency [3] | Potency [4]

CCOC(=O)c1ccc(I)cc1
inactive: Potency [1] | Potency [2] | Potency [3] | Potency [4]

Cc1cccc(C)c1NC(=O)CN1CCCC1
inactive: Potency [1] | Potency [2] | Potency [3] | Potency [4]

CC(C)c1ccc2sc3ccccc3c(=O)c2c1
inactive: Potency [1] | Potency [2] | Potency [3] | Potency [4]

CC1=CC[C@H](CC=O)C1(C)C
inactive: Potency [1] | Potency [2] | Potency [3] | Potency [4]

NCCc1ccc(O)c(O)c1
inactive: outcome [1] | outcome [2] | outcome [3] | outcome [4]

Cc1ncc[nH]1
inactive: Potency [1] | Potency [2] | Potency [3] | Potency [4]

C=C1[C@H]2CC[C@@H]3[C@H]2C(C)(C)CCC[C@]13C
inactive: Potency [1] | Potency [2] | Potency [3] | Potency [4]

COC(=O)c1ccc(C=O)cc1
inactive: Potency [1] | Potency [2] | Potency [3] | Potency [4]

CC(=O)N[C@@H](Cc1ccc(O)cc1)C(=O)O
inactive: Potency [1] | Potency [2] | Potency [3] | Potency [4]

O=C(c1ccccc1)C1(O)CCCCC1
inactive: Potency [1] | Potency [2] | Potency [3] | Potency [4]

CCOC(=O)C(C)C(C)=O (stereo not given)
inactive: Potency [1] | Potency [2] | Potency [3] | Potency [4]

CC(C)OC(=O)C(O)(CC(=O)O)CC(=O)O
inactive: Potency [1] | Potency [2] | Potency [3] | Potency [4]

CCCCCCCCCCCCCCCC(=O)OC(C)C
inactive: Potency [1] | Potency [2] | Potency [3] | Potency [4]

C=CCOC(=O)CCCCCC
inactive: Potency [1] | Potency [2] | Potency [3] | Potency [4]

CN1CCN(C(c2ccccc2)c2ccccc2)CC1
inactive: Potency [1] | Potency [2] | Potency [3] | Potency [4]

CC(C)CC(=O)CC(C)CC(C)C (stereo not given)
inactive: Potency [1] | Potency [2] | Potency [3] | Potency [4]

CC(C)(C)C(=O)c1ccccc1
inactive: Potency [1] | Potency [2] | Potency [3] | Potency [4]

CCCNCCC
inactive: Potency [1] | Potency [2] | Potency [3] | Potency [4]

C/C(=C(/OCCOc1ccc(Cl)cc1)c1ccc(Cl)cc1Cl)n1ccnc1
inactive: Potency [1] | Potency [2] | Potency [3] | Potency [4]

CC(CN1CC(=O)NC(=O)C1)N1CC(=O)NC(=O)C1 (stereo not given)
inactive: Potency [1] | Potency [2] | Potency [3] | Potency [4]

CCCCCCCC/C=C\CCCCCCCC(=O)O
inactive: Potency [1] | Potency [2] | Potency [3] | Potency [4]

O=S(=O)(O)c1ccc2nc(-c3ccccc3)[nH]c2c1
inactive: Potency [1] | Potency [2] | Potency [3] | Potency [4]

Oc1ccccc1Cc1ccccc1O
inactive: Potency [1] | Potency [2] | Potency [3] | Potency [4]

CCO[Si](OCC)(OCC)c1ccccc1
inactive: Potency [1] | Potency [2] | Potency [3] | Potency [4]

CCN[C@H]1C[C@H](C)S(=O)(=O)c2sc(S(N)(=O)=O)cc21
inactive: Potency [1] | Potency [2] | Potency [3] | Potency [4]

CCCCc1nc(Cl)c(CO)n1Cc1ccc(-c2ccccc2-c2nn[nH]n2)cc1
inactive: Potency [1] | Potency [2] | Potency [3] | Potency [4]

CC[Si](OC(C)=O)(OC(C)=O)OC(C)=O
inactive: Potency [1] | Potency [2] | Potency [3] | Potency [4]

CCCCCCCCCCCCCOC(=O)CCSCCC(=O)OCCCCCCCCCCCCC
inactive: activity, negative = inhibition [1] 3.05% [at 23.6 µM] | activity change, negative = inhibition [2] 1.34% [at 23.6 µM] | activity change, negative = inhibition [3] -0.492% [at 23.8 µM] | activity change, negative = inhibition [4] 0.346% [at 23.6 µM]

C=C[C@@]1(C)CC(=O)[C@]2(O)[C@@]3(C)[C@@H](O)CCC(C)(C)[C@@H]3[C@H](O)[C@H](OC(C)=O)[C@@]2(C)O1
inactive: Potency [1] | Potency [2] | Potency [3] | Potency [4]

Cc1ccc(C(=O)c2ccccc2)cc1
inactive: Potency [1] | Potency [2] | Potency [3] | Potency [4]

CNC[C@H](O)c1ccc(O)c(O)c1
inactive: outcome [1] | outcome [2] | outcome [3] | outcome [4]

CCCC(C)C(=O)OCC (stereo not given)
inactive: Potency [1] | Potency [2] | Potency [3] | Potency [4]

O=C(O)Cc1ccc(-c2ccccc2)cc1
inactive: Potency [1] | Potency [2] | Potency [3] | Potency [4]

Cc1cccc(C)c1OCC(C)N (stereo not given)
inactive: outcome [1] | outcome [2] | outcome [3] | outcome [4]

CCc1ccc(O)c(C(C)(C)C)c1
inactive: Potency [1] | Potency [2] | Potency [3] | Potency [4]

COC(=O)Nc1nc2ccc(C(=O)c3cccs3)cc2[nH]1
inactive: Potency [1] | Potency [2] | Potency [3] | Potency [4]

CC1=C(C)C(=O)C(C(CCCCCC(=O)O)c2ccccc2)=C(C)C1=O (stereo not given)
inactive: Potency [1] | Potency [2] | Potency [3] | Potency [4]

C/C=C/C(=O)OCC(C)C
inactive: Potency [1] | Potency [2] | Potency [3] | Potency [4]

CCC(=O)OCc1ccccc1
inactive: Potency [1] | Potency [2] | Potency [3] | Potency [4]

Fc1ccccc1-c1ccccc1
inactive: Potency [1] | Potency [2] | Potency [3] | Potency [4]

NCCOCCOCCN
inactive: Potency [1] | Potency [2] | Potency [3] | Potency [4]

CC1(C)OC(=O)NC1=O
inactive: Potency [1] | Potency [2] | Potency [3] | Potency [4]

CNc1ncnc2nc[nH]c12
inactive: Potency [1] | Potency [2] | Potency [3] | Potency [4]

CC(C)OC(=O)CCCCC(=O)OC(C)C
inactive: Potency [1] | Potency [2] | Potency [3] | Potency [4]

Oc1ccc(C(c2ccc(O)cc2)C(Cl)(Cl)Cl)cc1
inactive: Potency [1] | Potency [2] | Potency [3] | Potency [4]

COC(=O)CCC(=O)OC
inactive: Potency [1] | Potency [2] | Potency [3] | Potency [4]

Cc1ccc(C)c(O)c1C
inactive: Potency [1] | Potency [2] | Potency [3] | Potency [4]

CC1CCCCC1
inactive: Potency [1] | Potency [2] | Potency [3] | Potency [4]

CCC1(C)CC(=O)NC1=O (stereo not given)
inactive: Potency [1] | Potency [2] | Potency [3] | Potency [4]

CCCCC(CC)COC(=O)c1ccc(N(C)C)cc1 (stereo not given)
inactive: Potency [1] | Potency [2] | Potency [3] | Potency [4]

CC(=O)O[C@]1(C(C)=O)CC[C@H]2[C@@H]3C=C(C)C4=CC(=O)CC[C@]4(C)[C@H]3CC[C@@]21C
inactive: Potency [1] | Potency [2] | Potency [3] | Potency [4]
